In PubChem BioAssay (Tox21):
Inconclusive results are not listed. The source made the active and inactive calls. Unless noted, the call rests on the fitted dose curve; in most records, active means well fitted curve in the direction sought with a large enough effect in the repeat runs; inconclusive means weak or mixed curves; inactive means no such curve, though single readings can be large; an effect the other way counts as inactive or inconclusive.

Columns and labels:
[1] = qHTS assay to identify small molecule antagonists of the vitamin D receptor (VDR) signaling pathway - cell viability counter screen (AID 743225); further: nearly all actives have a fitted effect of over 50% in size
How it was run: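 Cells (VDR-UAS-bla HEK 293T) are plated, rested 4 h at 37C, dosed with compound and 3 nM final 1-alpha,25-dihydroxy vitamin D3, and incubated 16 h. Viability is taken from CellTiter-Glo luminescence in the reporter wells.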

[2] = qHTS assay to identify small molecule agonists of the NFkB signaling pathway (AID 1159509; active means well fitted curve in the direction sought with a large enough effect in the signal ratio in the repeat runs, not every such curve was filed as active; the % refers to the signal ratio; further: series mostly up to about 61 µM)
How it was run: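 After overnight attachment, reporter cells received test compounds, DMSO or positive controls and were incubated 5 hr at 37 C. FRET substrate was then added for 1.5 hr at room temperature before dual-emission fluorescence reading.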

[3] = qHTS assay to identify small molecule agonists of the NFkB signaling pathway - cell viability counter screen (AID 1159515; calls by dose curve; further: series mostly up to about 61 µM; nearly all actives have a fitted effect of over 55% in size)
How it was run: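 Using the same wells as the NFkB reporter read, ME-180 NFkB-bla cells given compounds for 5 hr were assessed for viability via CellTiter-Glo, with luminescence taken after a 30 min room-temperature incubation.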

[4] = qHTS assay to identify small molecule agonists of the endoplasmic reticulum stress response signaling pathway (AID 1159516; active means well fitted activation curve with a large enough effect in the signal ratio in the repeat runs, not every such curve was filed as active; the % refers to the signal ratio)
How it was run: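 An ESRE-bla HeLa cell assay: compounds were pin-transferred from DMSO onto overnight-plated cells and left 5 hr at 37 C. Substrate was then loaded for 2 hr at room temperature before reading fluorescence at 460 nm and 530 nm.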

[5] = qHTS assay to identify small molecule agonists of the endoplasmic reticulum stress response signaling pathway - cell viability counter screen (AID 1159517; calls by dose curve;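 further: HeLa cells carrying an ER stress response element beta-lactamase reporter; series mostly up to about 61 µM; nearly all actives have a fitted effect of over 50% in size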)
How it was run: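 Luminescence readout: CellTiter-Glo, 30 min RT, same wells as the ESRE-bla reporter read. HeLa ESRE-bla, 1,500 cells/well, o/n 37 C; cpd 5 hr 37 C/5% CO2.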

[6] = qHTS assay to identify small molecule antagonists of the retinoid-related orphan receptor gamma (ROR-gamma) signaling pathway - cell viability counter screen (AID 1159520); further: nearly all actives have a fitted effect of over 50% in size
How it was run: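 Tet-on ROR gamma CHO cells (1,000/well) were plated 4 hr, given compounds in DMSO for 2 hr at 37 C, then induced with 1 uM final doxycycline for 16 hr. Viability was read as ATP by CellTiter-Glo luminescence after 30 min.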

[7] = target: Nuclear receptor ROR-gamma (Homo sapiens) (UniProt P51449); assay: qHTS assay to identify small molecule antagonists of the retinoid-related orphan receptor gamma (ROR-gamma) signaling pathway (AID 1159521;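 further: CHO cells with doxycycline inducible ROR-gamma driving an RORE luciferase reporter; top concentration of the series differs between compounds; nearly all actives have a fitted effect of over 50% in size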)
How it was run: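 RORγ antagonism is scored from reduced reporter luminescence in Tet-on CHO cells. Induction used 1 uM final doxycycline hyclate for 16 h at 37 C, following a 2 h compound exposure.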

[8] = qHTS assay to identify small molecule agonists of the AP-1 signaling pathway - cell viability counter screen (AID 1159525; calls by dose curve; further: nearly all actives have a fitted effect of over 55% in size)
How it was run: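 ME-180 AP-1-bla, 2500 cells/well, Opti-MEM + 0.5% dialyzed FBS; overnight 37 °C; cpd 15-pt titration, 5 h 37 °C; CellTiter-Glo 30 min RT; luminescence read; normalised to TOAB and DMSO controls.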

[9] = qHTS assay to identify small molecule agonists of the AP-1 signaling pathway (AID 1159526; calls by dose curve)
[10] = target: Retinoic acid receptor RXR-alpha (Homo sapiens) (UniProt P19793); assay: qHTS assay to identify small molecule agonists of the RXR signaling pathway (AID 1159527; calls by dose curve; further: nearly all actives have a fitted effect of over 35% in size)
Chain of Retinoic acid receptor RXR-alpha (Homo sapiens) (P19793 whole entry, looked up): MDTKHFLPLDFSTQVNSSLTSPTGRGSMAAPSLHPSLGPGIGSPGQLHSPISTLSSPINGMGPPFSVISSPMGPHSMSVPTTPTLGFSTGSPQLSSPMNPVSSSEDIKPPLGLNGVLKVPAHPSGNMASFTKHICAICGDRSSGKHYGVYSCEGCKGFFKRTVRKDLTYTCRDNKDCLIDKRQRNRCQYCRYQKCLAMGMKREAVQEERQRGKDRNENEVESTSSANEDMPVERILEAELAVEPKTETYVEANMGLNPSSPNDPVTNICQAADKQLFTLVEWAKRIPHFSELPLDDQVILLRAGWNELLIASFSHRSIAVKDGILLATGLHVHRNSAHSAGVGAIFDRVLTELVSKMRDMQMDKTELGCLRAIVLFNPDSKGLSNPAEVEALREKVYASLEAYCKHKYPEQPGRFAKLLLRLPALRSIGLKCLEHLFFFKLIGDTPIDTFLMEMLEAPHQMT
How it was run: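 qHTS of the Tox21 10K library in GeneBLAzer RXR-alpha HEK 293T cells carrying a beta-lactamase reporter […]; 16 hr treatment, 9-cis retinoic acid as agonist control, FRET read-out.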

[11] = qHTS assay to identify small molecule agonists of the RXR signaling pathway - cell viability counter screen (AID 1159529)
How it was run: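 Cell viability is measured by CellTiter-Glo luminescence, 30 min at room temperature, in wells already read for beta-lactamase. Engineered HEK 293T cells (RXR-alpha-UAS-bla) are dosed 16 hr at 37 C. Tetraoctyl ammonium bromide serves as positive control.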

[12] = qHTS assay to identify small molecule antagonists of the retinoid acid receptor (RAR) signaling pathway - cell viability counter screen (AID 1159551); further: nearly all actives have a fitted effect of over 35% in size
How it was run: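 Retinol-stimulated (1 uM final) C3RL4 cells, compound 6 h, 37 C; readout CellTiter-Glo luminescence (ATP) after 30 min RT incubation.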

[13] = qHTS assay to identify small molecule antagonists of the retinoic acid receptor (RAR) signaling pathway (AID 1159552; further: nearly all actives have a fitted effect of over 50% in size)
How it was run: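 Quantitative HTS in C3RL4 RARE-luciferase reporter cells. Compounds were added with 1 uM (final) retinol; luminescence was read after 6 hr.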

[14] = qHTS assay to identify small molecule agonists of the retinoic acid receptor (RAR) signaling pathway (AID 1159553)
How it was run: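 Reporter readout comes from luciferase under RARE control in C3RL4 cells; compound exposure lasts 6 hr at 37 C in 5% CO2, and luminescence is recorded following a 30 min room-temperature incubation with reagent.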

Measured: Potency

[O-][Br+2]([O-])O
inactive: all assays above

C1CN2CCC1CC2
inactive: all assays above

O=C(O)C(Br)(Br)Br
inactive: all assays above

CNC(=O)O/N=C(/CSC)C(C)(C)C
inactive: all assays above

CC[C@H](N)c1ccccc1
inactive: all assays above

Cc1cccc2sc3nncn3c12
inactive: all assays above

CN(C)CCc1c[nH]c2cccc(OP(=O)(O)O)c12
inactive: all assays above

O=S1(=O)OCCO1
inactive: all assays above

CC(C)(C)C(=O)C(Cl)Cl
not listed: [1]
inactive: all other assays above

CCOC(=O)N(C)N=O
inactive: all assays above
